# Many of the other results were omitted from the sample, so hits are more common in it than they were.
# 15-hLO-2 inh: inhibitors of human 15-lipoxygenase 2 (ALOX15B). O15296. purified 15hLO-2, xylenol orange hydroperoxide absorbance. Potency, µM (doses to about 57.1 µM), for inactives: top-dose activity change, negative = inhibition, actives largely listed as inhibitors. 0.56% of 110,000 active. AID 881; also: nearly all actives have a fitted effect of over 60% in size
#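 Enzyme 50 nM, AA 45 uM, 25 mM Hepes pH 7.5 + 0.01% Triton X-100; cpd preinc 15 min RT, rxn 90 min RT; stop/detect with 200 uM XO + 300 uM Fe(II) in 50 mM H2SO4, 30 min; A573/A405.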
# ALOX12 inhib: inhibitors of human 12-lipoxygenase (ALOX12); 0.12% of 150,000 active; Potency, µM (doses to about 57.1 µM), for the others: top-dose activity change, negative = inhibition, hits mostly inhibitors; AID 1452; purified 12-hLO, xylenol orange hydroperoxide absorbance; P18054; also: nearly all actives have a fitted effect of over 55% in size
#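 150 nM 12hLO, 25 mM Hepes pH 7.0 + 0.01% Triton X-100; cpd preinc 15 min RT; 40 uM arachidonic acid, 30 min RT; Fe-XO 30 min; A573/A405 ratio as read-out.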
# * hit, by the source's call; ? = inconclusive; . = no result shown; [ ] = remark or other dose. Calls follow the shape of the dose curve; as a rule, active = well fitted curve in the direction sought with a large enough effect; inconclusive = small, poorly fitted or top-dose-only effect, or another doubt; inactive = no such curve, though single readings can be large; an effect the other way counts as inactive or inconclusive. % is scaled to controls: 0 for no effect and ±100 for the full control effect; potency is read from the fitted curve at half-maximal effect.
SMILES,15-hLO-2 inh,ALOX12 inhib
C=CC1=C2C=C(C3CC3)N(Cc3ccco3)C=C2C(=O)C(C)(OC(=O)c2ccco2)C1=O (stereo not given),.,6.6%[11.4 µM]
Nc1nc2c(s1)CCc1c-2cnn1-c1ccccc1,1µM*,?
COc1ccc(-c2nc3cnc(Oc4cccc(Cl)c4)nc3n(CCC#N)c2=O)cc1,-7.2%,.
CC[C@H](c1ccc(O)cc1)[C@@H](CC)c1ccc(O)cc1,10µM*,-20.0%[25.6 µM]
COc1cc2c(C)c3c4c(cc(OC)c(OC)c4c2cc1OC)CCN3C,-2.4%,-6.9%
O=C(/C=C/c1ccc(O)c(O)c1)OCCc1ccccc1,10µM*,?
O=C(O)/C=C\c1ccc(O)c(O)c1,-2.9%[25.6 µM],4.3%[25.6 µM]
CCOC(=O)c1c(-c2ccccc2)csc1NC(=O)C1CCCO1 (stereo not given),-23.2%,-2.9%
O=C(COc1ccc(Br)cc1)N1CCN(c2ccc([N+](=O)[O-])c(N3CCCCC3)c2)CC1,.,0.5%
COc1cc(/C=C2/C(=O)NN(c3cccc(F)c3)C2=O)ccc1OC(=O)c1ccco1,.,-4.2%
C=CC1=C2C=C(C3CC3)N(CCCCO)C=C2C(=O)C(C)(OC(=O)c2ccco2)C1=O (stereo not given),.,-0.5%[11.4 µM]
COc1ccc(-c2cnn(-c3ccccc3)c2N)cc1OC,-4.2%,-2.0%
CO[C@H]1/C=C/O[C@@]2(C)Oc3c(C)c(O)c4c(O)c(c(/C=N/N5CCN(C)CC5)c(O)c4c3C2=O)NC(=O)/C(C)=C\C=C\[C@H](C)[C@H](O)[C@@H](C)[C@@H](O)[C@@H](C)[C@H](OC(C)=O)[C@@H]1C,?,-16.7%
CCC1=NNc2cccc3c(OC)ccc1c23,5.01µM*,-5.3%
CCOc1cc(/C=C2/C(=O)N(c3ccccc3)N=C2C)ccc1OC(=O)c1cccs1,?,-5.9%
O=C1[C@@H]2[C@@H](C(=O)N1c1ccc(OCc3ccccc3)cc1)[C@@H]1c3ccccc3[C@@H]2[n+]2ccccc21,18.6%[11.4 µM],13.5%[11.4 µM]
Fc1ccccc1NC(=S)NCCc1ccccc1,-15.4%,-5.1%
CCC(c1ccc(O)cc1)C(CC)c1ccc(O)cc1 (stereo not given),?,-23.1%
O=C1NN(c2ccccc2)C(=O)/C1=C\c1cccc(OC(=O)c2cccs2)c1,15.8µM*,?
COc1ccc(NC(=S)NCCc2c[nH]c3ccc(OC)cc23)c(OC)c1,?,-22.0%
COc1ccc(NC(=S)NCCc2ccc(Cl)cc2)c(OC)c1,25.1µM*,?
C[C@H]1[C@H](C)CC[C@]2(C(=O)O)CC[C@]3(C)C(=CC[C@@H]4[C@]5(C)C[C@H](O)[C@@H](O)[C@@](C)(CO)[C@@H]5[C@H](O)C[C@@]43C)[C@H]12,3.6%[11.4 µM],2.7%[11.4 µM]
COC1C=CO[C@@]2(C)Oc3c(C)c(O)c4c(O)c(c(C=NN5CCN(C)CC5)c(O)c4c3C2=O)NC(=O)/C(C)=C\C=CC(C)C(O)[C@@H](C)C(O)C(C)[C@H](OC(C)=O)C1C (stereo not given in full),20µM*,-26.2%
COc1ccc2c3c(cccc13)C(=O)N(O)C2=O,.,-1.7%
CCCCc1nc2c(c3c1C[C@H](C)OC3)CN(C(=O)Cc1cccc(OC)c1)CC2,.,-1.2%[11.4 µM]
SMILES,15-hLO-2 inh,ALOX12 inhib
Fc1ccc(NC(=S)NCCc2ccccc2)c(F)c1F,?,15.8µM*
CCOC(=O)c1c(-c2ccc(C)o2)csc1NC(=S)NC(=O)N(C)C,25.1µM*,?
COc1ccc2c(c1)C(c1ccccc1C)CC(=O)O2 (stereo not given),-29.4%[0.0915 µM],-15.1%[0.00818 µM]
O=c1c2c([N+](=O)[O-])cc([N+](=O)[O-])cc2sn1-c1ccc(Br)cc1,.,3.16µM*
O=C(O)c1cc(S(=O)(=O)Nc2ccc(O)cc2)ccc1Cl,.,-5.1%
CCOC(=O)c1c(-c2ccc(-c3ccccc3)cc2)csc1NC(=O)C1C2CCC(O2)C1C(=O)O (stereo not given),20µM*,-6.2%
O=C1NN(c2ccc(Cl)c(Cl)c2)C(=O)/C1=C/c1cccc(OC(=O)c2cccs2)c1,10µM*,?
Cc1ccc2[nH]c(-c3ccc(F)cc3F)cc(=O)c2c1,-3.7%[0.0915 µM],0.9%[0.00818 µM]
N[C@H](Cc1ccc(F)cc1)C(=O)O,-9.6%,-2.3%
COc1cc2c(C=O)c3c4c(cc(OC)c(OC)c4c2cc1OC)CCN3C,31.6µM*,?
Cc1ccc(NC(=S)NC(=O)c2ccc(-c3ccc(Cl)cc3)o2)c(O)c1,.,-4.8%
COc1cccc(Nc2ncc3nc(-c4ccccc4)c(=O)n(Cc4cccs4)c3n2)c1,8.4%,.
Cn1c(-c2nc(-c3ccccc3)cs2)nc2ccccc21,6.2%,-3.9%
Cc1cc(O)c(NC(=S)NC(=O)c2ccc(-c3ccc(Cl)cc3)o2)cc1C,12.6µM*,?
C[C@@H](C(=O)O)c1ccc(C[C@@H]2CCCC2=O)cc1,-4.1%,-3.9%
CCOC(=O)c1c(-c2ccc(C)o2)csc1NC(=O)CN1CCOCC1,0.1%,-2.2%
C[C@@]12C(=O)OC(=O)[C@@]1(C)[C@H]1CC[C@@H]2O1,9.7%,2.3%
